Screens: PubChem, National Center for Advancing Translational Sciences (NCATS)
This is a sample that favours compounds with a hit; in the whole collection about 6.7% have one here.
KB-3-1 cytotox: KB-3-1 parental cell cytotoxicity | actives 1.4% (n = 400,000) | Potency, µM (series often up to 46.1 µM), actives largely listed as cytotoxic | AID 1347075 | KB-3-1 viability, CellTiter-Glo ATP luminescence, 72 h; further: nearly all actives have a fitted effect of over 60% in size
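Viability of parental KB-3-1 cells, measured by CellTiter-Glo luminescence, followed a 72 h incubation at 37 °C with pinned compounds in phenol-red-free DMEM containing 10% FBS.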
MCF10A rerep: inducers of DNA re-replication in MCF 10A breast cells. MCF 10A DNA re-replication, Hoechst nuclear intensity, 48 h. Potency, µM (top dose mostly 46.1 µM), usual class: activators. actives 2.9% (n = 350,000). AID 624296; further: nearly all actives have a fitted effect of over 50% in size
KB-V1 MDR tox: kills drug-selected multidrug resistant KB-V1 cells; KB-V1 MDR cells viability, CellTiter-Glo, 72 h; Potency, µM (titrated, usually from 46.1 µM), hits mostly cytotoxic; actives 3.4% (n = 400,000); further: nearly all actives have a fitted effect of over 60% in size
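Cytotoxicity via CellTiter-Glo luminescence after 72 h compound exposure at 37 degrees C. Cells: drug-selected KB-V1 line, DMEM phenol-red free plus 10% FBS. Compounds tested at multiple concentrations; normalized data fitted to concentration-effect curves.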
SW480 rerep: induces DNA re-replication in SW480 colon adenocarcinoma cells; SW480 DNA re-replication, Hoechst DNA content imaging, 48 h; Potency, µM (titrated, usually from 46.1 µM), hits mostly activators; actives 1.8% (n = 340,000); further: nearly all actives have a fitted effect of over 55% in size
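Readout is total intensity of Hoechst-stained nuclei, excited at 405 nm and collected at 500-530 nm. Compound treatment lasted 48 hr at 37 C in 5% CO2 before staining.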
PINK1 modulator: changes PINK1 expression | PINK1 immunofluorescence, high-content cytometry, 24 h | Potency, µM (doses to about 76.6 µM), usual class: activators | actives 0.2% (n = 410,000) | AID 624263; active means well fitted activation curve with a large enough effect; inconclusive means small, poorly fitted or top-dose-only effect; cell line not stated here; further: nearly all actives have a fitted effect of over 65% in size
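A stable cell line was treated with compounds at 5 concentrations for 24 hours, with CCCP as control. PINK1 levels and mitochondrial localization were measured by immunofluorescence with mitochondrial, cell and nuclear markers after fixation, read by laser-scanning cytometry.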
Hits are given with their value; i = inactive; ? = inconclusive; nt = not tested or not shown; ! = not confirmed by another sample. Unless noted, the call rests on the fitted dose curve; in most records, active means well fitted curve in the direction sought with a large enough effect; inconclusive means small, poorly fitted or top-dose-only effect, or another doubt; inactive means no such curve, though single readings can be large; an effect the other way counts as inactive or inconclusive.

SMILES	KB-3-1 cytotox	MCF10A rerep	KB-V1 MDR tox	SW480 rerep	PINK1 modulator
COc1ccc(N2CCN(CCCNC(=O)c3ccc4nc(N5CCCCC5)sc4c3)CC2)cc1	i	nt	i	nt	i
O=C(CSc1nnc(Cc2cccs2)n1-c1ccccc1)NCc1ccc2c(c1)OCO2	i	i	i	i	i
COC(=O)CC1(C(=O)OC)Oc2ccc(Br)cc2C(=O)N1c1cccc(Cl)c1Cl (stereo not drawn)	?	?	5.17µM	18.4µM	i
Cc1ccc(C)c(N2CCN(CCCNC(=O)c3ccc4nc(N5CCC(C)CC5)sc4c3)CC2)c1	20.6µM	nt	?	nt	i
O=C(NCc1cccnc1)C1CC(c2ccc(Cl)c(Cl)c2)=NO1 (stereo not drawn)	?	9.2µM	?	i	i
Cc1ccc(N/C(N)=N/c2nc(C)cc(N3CCCCC3)n2)c(C)c1	16µM	18µM	10µM	?	?
COc1ccc(N2CCN(C(=O)CCCOc3cc(=O)n(C)c4ccccc34)CC2)cc1	i	i	8.2µM	i	i
CCOc1cccc(-c2nn(-c3ccccc3)cc2/C=C(/C#N)C(=O)NCCCn2ccnc2)c1	i	21µM	?	?	i
O=S(=O)(c1ccccc1)N1CCN(c2cc(-c3ccccc3)nc3ncnn23)CC1	i	i	?	i	i
COc1cc(N)c(Cc2nccc3cc(OC)c(OC)cc23)cc1OC	i	i	i	i	i
O=C(CCc1ccccc1)NC(NC(=S)Nc1ccc(Cl)cc1)C(Cl)(Cl)Cl (stereo not drawn)	18.4µM	i	i	?	i
COc1ccc(CNC(=O)C2CCN(C(=O)c3ccc(-n4ccc5ccccc54)s3)CC2)cc1	i	nt	?	nt	i
CCCc1cc(C(=O)N(C)CC(=O)Nc2ccc(OCC)c(OCC)c2)sc1C	?	0.461µM	?	i	i
c1ccc2oc(NC3=NCN(C4CCCCC4)CN3)nc2c1	i	i	i	i	i
COc1ccc(NS(=O)(=O)c2cccc(NC(=O)CCC(=O)c3cccs3)c2)cc1	i	i	i	i	i
O=C1C(=O)c2cccnc2-c2ncccc21	3.7µM	nt	18µM	nt	i
Cc1cccc(N2C(=O)CSC23C(=O)N(Cc2cccc(F)c2)c2ccccc23)c1 (stereo not drawn)	?	nt	15µM	nt	i
COc1ccc(OC)c(NC(=O)CNC(c2ccccc2)c2ccccc2)c1	i	i	i	i	i
NC(=O)c1ccc(NS(=O)(=O)c2ccc(Br)s2)cc1	i	i	i	i	i
COc1ccc(N(C(=O)C(C)C)S(=O)(=O)c2ccc(Cl)cc2)cc1	i	i	18.4µM	i	i
Cc1cccc(C(=O)Oc2ccc(/C=N/O)cc2)c1	i	i	i	i	i
Cc1ccc(CN2C(=O)N/C(=C\c3cccn3-c3cccc(C(=O)O)c3)C2=O)cc1	i	i	i	i	i
CC(=O)Nc1ccc(/C=N/NC(N)=S)cc1	nt	i	nt	i	nt
CC1(C(=O)NS(=O)(=O)c2cccc(C#N)c2)CCN1C(=O)c1ccc(C2CCCCC2)cc1 (stereo not drawn)	i	nt	i	nt	i
CCN1C(=O)/C(=C2/Sc3ccc(OC)cc3N2C)SC1=Nc1cccc(O)c1	i	i	i	i	i
SMILES	KB-3-1 cytotox	MCF10A rerep	KB-V1 MDR tox	SW480 rerep	PINK1 modulator
NC(=O)Cn1cc(/C=N\NS(=O)(=O)c2ccc(Cl)cc2)c2ccccc21	i	i	i	i	i
O=C(NCCCN=C1NS(=O)(=O)c2ccccc21)c1ccc(S(=O)(=O)N2CCCCC2)cc1	21µM	23µM	i	?	i
COc1ccc(C2=NN(CCC(=O)NCCc3ccccc3)C(=O)CC2)cc1	nt	nt	nt	nt	i
N#C/C(=C/c1ccc(N2CCCCC2)o1)c1cccc(F)c1	i	7.3µM	i	8.2µM	7.1µM
COc1ccc(CCNC(=O)c2ccc(CN3CCC(Cc4ccccc4)CC3)cc2)cc1	i	i	9.2µM	i	i
COc1ccc(NC(=O)CN(c2ccccc2F)S(=O)(=O)c2ccc(C)cc2)c(OC)c1	i	i	i	i	i
COc1cccc(CNC(=O)C(NS(=O)(=O)c2ccc3c(c2)oc(=O)n3C)C(C)C)c1 (stereo not drawn)	i	nt	i	nt	i
Cc1ccc(CCNC(=O)C(CC(C)C)NS(=O)(=O)c2ccc3c(c2)oc(=O)n3C)cc1 (stereo not drawn)	i	nt	i	nt	i
Clc1ccc(C(Cn2ccnc2)OCc2c(Cl)cccc2Cl)c(Cl)c1 (stereo not drawn)	i	4.61µM	?	?	i
CN(C(=O)COC(=O)c1c2c(nc3ccccc13)/C(=C/c1cccc([N+](=O)[O-])c1)CCC2)C1CCS(=O)(=O)C1 (stereo not drawn)	5.8µM	?	?	i	i
C[C@@H](C(=O)NCc1ccccn1)[C@H]1C[C@]1(C)[C@H](NC(=O)OCc1ccccc1)c1ccccc1	i	20.6µM	?	i	i
O=C(Nc1cccc([N+](=O)[O-])c1)c1cc2ccccc2cc1O	13µM	?	?	?	2.5µM
Fc1ccc([C@@H]2CCNC[C@H]2COc2ccc3c(c2)OCO3)cc1	?	?	23.1µM!	?	i
COc1cccc(-c2csc(N3CCN(C(=S)Nc4ccc(Cl)cc4)CC3)n2)c1	i	i	23.1µM	i	nt
COc1ccc([N+](=O)[O-])c(S(=O)(=O)c2ccccc2)n1	?	i	23µM	?	i
CC1CCC/C(=C(\C#N)c2nc(-c3cc4ccccc4oc3=O)cs2)C1 (stereo not drawn)	?	i	8.2µM	i	i
CCOc1cccc2sc(NC(=O)CCS(=O)(=O)c3ccccc3)nc12	?	20.6µM	?	20.6µM	i
COc1nc(-c2ccccc2)cc(-c2ccc(OC)c(OC)c2)n1	i	?	8.2µM	?	i
COc1ccc(Oc2ncc3ncc(=O)n(CCC#N)c3n2)cc1	nt	nt	nt	nt	i
OCCC1CN(Cc2ccc3cccc(F)c3n2)CCN1Cc1ccccc1 (stereo not drawn)	i	?	i	i	i
CCOC(=O)C(C)(C)N(Cc1ccc(C)cc1)S(=O)(=O)c1ccc(Cl)c([N+](=O)[O-])c1	i	11.6µM	i	?	i
Cc1nc(NC(C)c2ccccc2)c2c3c(sc2n1)CCC3 (stereo not drawn)	?	10µM	i	?	i
